The source of these data is PubChem BioAssay.

Values joined by “and” are separate entries in the source; they are usually repeats but may differ in a detail not shown here. Equal entries are not always repeated. For some of these results: Entries with a potency or affinity are not part of this list. Active and inactive are the calls of the source.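 The calls were made as follows, unless noted: active = thallium flux through the channel raised or lowered by more than 3 SD from vehicle-only wells, actives on both sides; inactive = the rest.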

Assay [1] can be described thus: blockers of polyQ-driven CASP3 activation – cell-based (AID 1583). As to conditions: polyglutamine-induced caspase-3 activation, cell assay; stronger effect = higher value;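 tested at 10 µM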.
A short description of assay [2]: yeast 75Q aggregation reduction – 75Q-TubU reporter (AID 1593). As to conditions: Yeast 75Q polyglutamine aggregation reporter.
Assay [3] is described as follows: blockers of cytochrome c efflux from mitochondria – biochemical, purified mitochondria (AID 1603).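 Also: mouse liver mitochondria challenged with calcium chloride; signal normalized to the plate average as 100%.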 The following applies: stronger effect = lower value.
A short description of assay [4]: polyglutamine aggregate formation blockers (AID 1604). The following applies: polyglutamine-induced protein aggregation inhibition assay; stronger effect = higher value; tested at 2.5 µM.
The nature of assay [5]: glutamate transport activators, MN-1 cells, MN-1 cell line (AID 1612).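 Also: tested at 1 µM final; 0% = mean of DMSO vehicle wells on each plate; positive means more glutamate uptake than control and negative means less.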 The following applies: MN-1 motor neuron cells, stronger effect = higher value.
The nature of assay [6]: 75Q-TubH aggregate inhibition, S. cerevisiae, yeast (AID 1616). As to conditions: S. cerevisiae 75Q-TubH polyglutamine aggregation suppression; stronger effect = higher value.
The nature of assay [7]: signal quenchers or enhancers, Cy5 substrate/SSB – biochemical, NIH Clinical Collection, E. coli SSB, artefact control for HCV NS3 helicase inhibitor project (AID 743268; call rule not given here). The following applies: Cy5-oligo bound E. coli SSB, fluorescence interference.
The test system of assay [8] is Hepatitis C virus NS3 helicase. In words: blockers of NS3h binding to DNA – biochemical, fluorescence polarization, NIH Clinical Collection, primary screen (AID 743270; call rule not given here). The following applies: NS3 helicase binding to Cy5-dT15 DNA, stronger effect = higher value, concentration not given here. On the technique in general: Polarisation of emitted light reports the rotation of a fluorescent probe.

Assay [9] addresses Single-stranded DNA-binding protein (Escherichia coli (strain K12)) (UniProt P0AGE0). In words: SSB-ssDNA binding inhibitors – biochemical, fluorescence polarization, NIH Clinical Collection, counter-screen for HCV NS3 helicase inhibitor project (AID 743271; in the data active = inhibition above about 28%). The following applies: E. coli SSB-DNA binding, stronger effect = higher value, concentration not given here.
Assay [10] is described as follows: compounds distorting NS3 helicase fluorescence signal – biochemical, NIH Clinical Collection, artefact control for HCV NS3 helicase inhibitor project (AID 743272; call rule not given here;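 also: HCV NS3 helicase with a Cy5 labelled single stranded DNA probe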). The following applies: fluorescence interference counterscreen, HCV NS3 helicase assay; stronger effect = lower value. A general note: A counterscreen serves to expose hits that act by an unwanted route or on another target.

Assay [11] can be described thus: viability loss with induced miR-34 in A549 – imaging, A549 dox-inducible miR-34, nuclei and caspase counts, primary screen (AID 1347080;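 active = compounds whose cell count with miR-34 switched on is under 0.7 times the count with it off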). The following applies: A549 miR-34 inducible, Hoechst nuclei count, 48 h.
A short description of assay [12]: galactose survival enhancers in mitochondrial complex I cybrids – cell-based, galactose medium, ATP luminescence, primary screen (AID 1645843;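 active = z-score of at least 1.8 in each of two replicates, scored against plate mean and spread of sample wells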;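 also: positive z means more ATP and so rescue of galactose-driven cybrid death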). As to conditions: complex I mutant cybrid cells, 72 h, stronger effect = higher value.
In a further assay the test system is R275C. In words: BK channel mutant inhibitors and activators – cell-based, U2OS BacMam, thallium flux, beta subunits, selectivity assay, profiling panel (AID 1259406).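 Also: initial slope of Thallos dye fluorescence rise after thallium is added; log ratio against the mean of 0.3% DMSO vehicle wells on the same plate.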 As to conditions: U2OS BacMam BK variants, at 30 µM.
The subject of the next assay is R275C/beta1. The assay is described as above. The following applies: U2OS BacMam BK variants, at 30 µM.
Another assay deals with R275C/beta2Delta. The description is as above. As to conditions: U2OS BacMam BK variants, at 30 µM.
The subject of a further assay is R275C/beta4. The assay is described as above. As to conditions: U2OS BacMam BK variants, at 30 µM.
The subject of another assay is R275C/Slo1WT/beta2. The assay is described as above. The following applies: U2OS BacMam BK variants, at 30 µM.
The nature of assay [13]: restoration of touch response, mutant HTT neurons – whole organism, C. elegans mechanosensory neurons, N-terminal huntingtin (AID 1599). The following applies: C. elegans polyQ-huntingtin mechanosensory neurons, stronger effect = higher value.
The nature of assay [14]: compounds altering viability of human ES cells (AID 493140; call rule not given here;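 also: cells exposed to compounds for four days before counting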). As to conditions: human embryonic stem cell survival screen; stronger effect = higher value.
Assay [15] is described as follows: growth inhibition, single agents and combos, ICB984, cell-based, cisplatin or BGB combos, synergistic combos for chromothripsis tumors (AID 1671451; call rule not given here;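 also: cells exposed for 96 hours before readout; 0% = vehicle DMSO and 100% = killing by high DMSO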). The following applies: ICB984 medulloblastoma cells, drug combinations, stronger effect = higher value.
Where [16] appears, read: stronger effect = lower value, cell number ratio, induced over uninduced.
The mark [17] stands for this setting: measured here: relative caspase fold change +Dox/-Dox.
Setting [18] is: measured here: total cells with miR-34 induction, stronger effect = lower value.
[19] abbreviates: measured here: total cells without miR-34 induction.

By inhibition is commonly meant the drop in the measured response relative to a control, in per cent.

Regarding `Oc1c(Cl)cc(Cl)c2cccnc12`, the inhibition is 31.4% in assay [1], 2.27% (inactive) in [8] and -0.48% (inactive) in assay [9]. For the same compound, the score in assay [2] was -0.52. Also, the cytochrome c release ratio in assay [3] came out at 0.8. Besides, in assay [4], the inhibition of aggregation was -25.9%. The glutamate uptake change in [5] was -23%. Moreover, in [6], the aggregation suppression score is -0.164. The fluorescence ratio in [7] was 1.02 (inactive); in assay [10] it was 0.95 (inactive). In addition, the fold change is 1.3 (inactive) and 0.99 (inactive) and 0.933 (inactive) in [11] (setting [16]); 0.88 and 1.1 and 1.4 in assay [11] (setting [17]). Besides, the cell count in assay [11] (setting [18]) is 4540 and 5720 and 5380; in assay [11] (setting [19]) it was 3500 and 5780 and 5770. The z-score in assay [12] is -1.51 (inactive). The log fold change Tl+ flux in the assay with R275C is 0.0996 (active); with R275C/beta1, 0.249 (active); in the assay with R275C/beta2Delta, 0.0748 (inactive); in the assay with R275C/beta4, 0.422 (active); with R275C/Slo1WT/beta2, 0.19 (active).
Turning to `CC1COc2c(N3CCN(C)CC3)c(F)cc3c(=O)c(C(=O)O)cn1c23` (stereo not given), the inhibition in assay [1] was 10.8%; in [8], -2.27% (inactive); in assay [9], 2.57% (inactive); in assay [15] (BGB IC20 combo, at 0.005 µM), -17.9% and -25.7% and 9.81%; in assay [15] (BGB IC40 combo, at 0.005 µM), -33.2% and -21.8% and -24%; in assay [15] (BGB IC40 combo, at 0.05 µM) it was -26.1% and 10.2% and -18.3%. Besides, the inhibition in [15] (at 0.5 µM) is -27.6% (inactive) and 4.56% (inactive) and -22.5% (inactive); in assay [15] (cisplatin combo, at 0.05 µM) it was -29.6% and 10.2% and -23%; in assay [15] (cisplatin combo, at 0.5 µM) it was -35.8% and -11.2% and -26.4%; in [15] (cisplatin combo, at 5 µM) it was -56.5% and 3.02% and -28.7%; in assay [15] (measured here: 5 uM single agent, at 5 µM), -20% and 15.7% and -1.17%. For the same compound, the score in [2] came to 1.04. The rescue above control in assay [13] was -6.02. Further, the cytochrome c release ratio in [3] came out at 1.57. In addition, the inhibition of aggregation in assay [4] is 67.8%. In addition, in assay [5], the glutamate uptake change was -4.74%. In assay [6], this compound yielded an aggregation suppression score of 1.18. Besides, the survival in assay [14] is 10.6 (inactive). Also, the fluorescence ratio in assay [7] is 0.99 (inactive); in assay [10], 0.87 (inactive). The log fold change Tl+ flux in the assay with R275C is 0.0249 (inactive); in the assay with R275C/beta1, -0.02 (inactive); in the assay on R275C/beta2Delta it was -0.03 (inactive); in the assay on R275C/beta4, 0.0112 (inactive); with R275C/Slo1WT/beta2, 0.0308 (inactive).
Consider `CN=C(NC#N)NCCSCc1nc[nH]c1C`, for which the inhibition is 15.1% in assay [1], -3.18% (inactive) in [8] and -2% (inactive) in assay [9]. For the same compound, the score in assay [2] stood at 1.08. This compound yielded a rescue above control in assay [13] of -9.17. Further, the cytochrome c release ratio in assay [3] was found to be 1.04. Besides, the inhibition of aggregation in assay [4] stood at 58.9%. Also, the glutamate uptake change in [5] was -5.55%. For the same compound, in [6], the aggregation suppression score came out at 1.05. For the same compound, the fluorescence ratio was 0.98 (inactive) in [7] and 0.94 (inactive) in assay [10]. The log fold change Tl+ flux was 0.00692 (inactive) in the assay with R275C; -0.0361 (inactive) in the assay with R275C/beta1; 0.00462 (inactive) in the assay on R275C/beta2Delta; 0.0223 (inactive) with R275C/beta4; 0.0339 (inactive) in the assay on R275C/Slo1WT/beta2.
`CC1(C)O[C@@H]2[C@@H](CO[C@@]3(COS(N)(=O)=O)OC(C)(C)O[C@@H]23)O1`: the fluorescence ratio in [7] is 1.04 (inactive); in [10], 1.02 (inactive). For the same compound, the inhibition in [8] is -0.4% (inactive); in assay [9], -6.26% (inactive). Further, the fold change in [11] (setting [16]) is 0.931 (inactive) and 0.874 (inactive); in assay [11] (setting [17]), 1.93 and 6.61. Further, the cell count in assay [11] (setting [18]) is 9480 and 11800; in [11] (setting [19]) it was 10200 and 13500. Besides, the z-score in assay [12] was -0.1 (inactive). Besides, the log fold change Tl+ flux in the assay on R275C is -0.04 (inactive); in the assay with R275C/beta1 it was 0.0176 (inactive); in the assay with R275C/beta2Delta, 0.0245 (inactive); with R275C/beta4, -0.0182 (inactive); in the assay on R275C/Slo1WT/beta2, 0.00527 (inactive).
On to `CCCc1nc2c(C)cc(-c3nc4ccccc4n3C)cc2n1Cc1ccc(-c2ccccc2C(=O)O)cc1`, for which the fluorescence ratio in assay [7] was 1.02 (inactive); in assay [10], 1.04 (inactive). The inhibition in [8] was 17% (active); in assay [9], 16.8% (inactive). For the same compound, in assay [12], the z-score is 1.57 (inactive) and -0.14 (inactive). Further, the log fold change Tl+ flux in the assay on R275C is -0.0814 (inactive); in the assay on R275C/beta1 it was -0.0256 (inactive); in the assay on R275C/beta2Delta it was -0.00129 (inactive); with R275C/beta4, 0.033 (inactive); in the assay on R275C/Slo1WT/beta2, 0.0168 (inactive).
